Only some compounds are listed: those with a hit (about 2.9% of all), similar ones and a draw of the others.
GALC G270D act: raises human GALC G270D mutant activity in cells | P54803 | 145M-Twi-hGALC-G270D cells (Twitcher mouse brain line with human GALC G270D), HMU-beta-Gal fluorescence, 48 h | Potency, µM (titrated, usually from 57.5 µM), hits mostly activators | hit rate 0.1% among 45,000 | AID 1159614; note: nearly all actives have a fitted effect of over 65% in size
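Fluorogenic HMU-b-Gal hydrolysis (0.1 mM final, pH 5.2 citrate-phosphate with 1 mg/mL sodium taurocholate; carbonate stop buffer) measures mutant GALC activity after compound treatment of live 145M-Twi Twitcher brain cells stably carrying human GALC-G270D, with wild-type GALC line alongside; activation sought.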
B2AR arrestin ag: agonists recruiting beta-arrestin to human beta2-adrenergic receptor; P07550; HTLA Tango cells, beta-arrestin recruitment, luciferase luminescence, 18 h; Potency, µM (doses to about 46.1 µM), hits mostly activators; 44,000 tested, under 10 active; AID 1347077
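First, Tango cells carrying beta2-AR and beta-arrestin fusions received compound up to 46 microM. After 18 hr at 37 degrees C, luciferase substrate was added for 15 minutes, then luminescence gave %Activity for curve fitting.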
TSG101-PTAP inh: blocks PTAP binding to human TSG101, validation; Q99816; Fluorescence polarization, FITC-PTAP peptide/Tsg101, 20 min; Potency, µM (doses to about 115 µM), usual class: inhibitors; 44,000 tested, under 10 active; AID 1347069
Target sequence (Q99816 whole entry, looked up): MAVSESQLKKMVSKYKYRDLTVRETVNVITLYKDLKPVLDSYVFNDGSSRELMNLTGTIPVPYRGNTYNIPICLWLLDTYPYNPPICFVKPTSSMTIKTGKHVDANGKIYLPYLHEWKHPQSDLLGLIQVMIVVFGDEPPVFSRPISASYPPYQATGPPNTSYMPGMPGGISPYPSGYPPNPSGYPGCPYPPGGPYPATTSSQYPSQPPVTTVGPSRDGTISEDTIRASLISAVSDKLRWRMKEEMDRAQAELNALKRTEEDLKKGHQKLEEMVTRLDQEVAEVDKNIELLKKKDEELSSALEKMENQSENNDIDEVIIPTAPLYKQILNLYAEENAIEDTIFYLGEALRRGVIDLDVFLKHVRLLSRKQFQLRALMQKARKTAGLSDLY
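The Tsg101 binding domain, at 10 uM final, is mixed with compound and a FITC peptide bearing the PTAP motif (50 nM final). After 20 min at r.t., polarization is measured; actives defined by CRC class, efficacy cut-off 60% inhibition.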
DRV1 agonist: activates human resolvin D1 receptor GPR32; O75388; hit rate 2.5% among 48,000; CHO-K1 GPR32 beta-arrestin PathHunter luminescence, 90 min; zero percent set by DMSO-only wells; AID 1346428; activation, % at 76.9 µM;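 active = activation of at least 60% and not above a set upper limit, about 1 call in 100 departs from these limits; inconclusive = activation of 40% to 60%, or above that upper limit; inactive = activation under 40%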
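PathHunter enzyme-fragment complementation, CHO-K1 GPR32 stable line; 2,500 cells/well, overnight attach; cpd 90 min 37 °C 5% CO2; detection reagent 1 h RT; chemiluminescence. DMSO = EC0.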
A number is an active result; 0 = inactive; ? = inconclusive; - = no result given; ! = not active in a repeat. Unless noted, calls come from the whole dose curve; as a rule, active = well fitted curve in the direction sought with a large enough effect; inconclusive = small, poorly fitted or top-dose-only effect, or another doubt; inactive = no such curve, though single readings can be large; an effect the other way counts as inactive or inconclusive.

SMILES | GALC G270D act | B2AR arrestin ag | TSG101-PTAP inh | DRV1 agonist
O=C(Nc1ccc(Br)cc1)c1ccc(F)c(S(=O)(=O)NC2CCCCCC2)c1 | 0 | 0 | 0 | 0
Cc1ccc2c(CNCc3cccs3)c(C(=O)O)n(Cc3ccc(F)cc3)c2c1 | 0 | 0 | 0 | 92
Cc1ccc(Cn2c(C)c(CNCC(C)c3ccccc3)c(C(=O)O)c2C)cc1 (centres undefined) | 0 | 0 | 0 | 75.2
COc1cccc(Nc2c3c(nc4nncn24)CCC3)c1 | 0 | 0 | 0 | 0
Cc1ccc(NS(=O)(=O)c2ccc3c(c2)NC(=O)CCS3)c(Br)c1 | 0 | 0 | 0 | 119.9
COc1ccccc1N(CC(=O)NCCSCc1ccccc1Cl)S(C)(=O)=O | 0 | 0 | 0 | 0
COc1cccc(C2=CC(c3ccccc3F)n3ncc(C(=O)Nc4ccc(F)cc4)c3N2)c1 (centres undefined) | 0 | 0 | 0 | 70.5
O=c1cc(CSc2n[nH]c(-c3ccccc3)n2)[nH]c2ccccc12 | 0 | 0 | 0 | 93
CCCOc1ccc2c(c1)CC[C@@H]1[C@@H]2CC[C@]2(C)C(OC)CC[C@@H]12 (some centres undefined) | 0 | - | - | 0
Cc1ccc(CNC(=O)c2ccc(-c3nc(CS(=O)(=O)c4ccc(C)cc4)c(C)o3)cc2)cc1 | ? | 0 | 0 | 109.8
Cc1ccc(OCC(=O)Nc2nnc(SCc3cc(=O)c4ccccc4[nH]3)s2)cc1 | 0 | 0 | 0 | 120
CCOCCn1ccc2c(OCC(=O)Nc3cccc(F)c3)cccc2c1=O | 0 | 0 | 0 | 77
CCCCNc1nc2c(c(=O)n(C)c(=O)n2C)n1CC(O)COc1ccccc1C (centres undefined) | 0 | 0 | 0 | 67
Cc1oc(-c2ccccc2Cl)nc1CS(=O)(=O)CC(=O)NCc1ccc(F)cc1 | 0 | 0 | 0 | 0
O=C(Cn1c(SCC(=O)Nc2ccc(F)cc2)nc2ccccc21)NCc1ccccc1Cl | 0 | 0 | 0 | 70.1
COc1ccccc1NC(=O)CN1C(=O)CCSc2ccccc21 | 0 | 0 | 0 | 0
CCc1ccc(NC(=O)CN2C(=O)c3cccc4cccc2c34)cc1 | - | 0 | 0 | 120
Cc1cc(=O)oc2cc(O[C@@H]3SC[C@@H](O)[C@H](O)[C@H]3O)ccc12 | 0 | - | - | 0
Cn1ccc2c(OCC(=O)NCc3ccc(F)cc3)cccc2c1=O | 0 | 0 | 0 | 68
COc1ccccc1-c1cc(C(F)(F)F)nc(S(=O)(=O)CCCC(=O)Nc2ccc(F)c(Cl)c2)n1 | 0 | 0 | 0 | 0
N#Cc1ccccc1OCC(=O)N1CCN(c2ccccc2F)CC1 | - | 0 | 0 | 0
CCOC(=O)C(=O)c1csc(NC=O)n1 | 0 | - | - | 0
Cc1ccc(Nc2c(-c3ccco3)nc3ccc(C)cn23)cc1 | 0 | 0 | 0 | 0
COc1cccc(C(=O)NCCc2csc3nc(-c4ccccc4F)nn23)c1OC | 0 | 0 | 0 | 68.4
NS(=O)(=O)c1ccc(CCNC(=O)c2nc(SCc3ccccc3F)ncc2Cl)cc1 | 0 | 0 | 0 | 83
SMILES | GALC G270D act | B2AR arrestin ag | TSG101-PTAP inh | DRV1 agonist
COc1ccc(S(=O)(=O)NCCc2csc(-c3ccc(F)cc3)n2)cc1 | 0 | 0 | 0 | 60
CC(=O)N1CCc2cc(S(=O)(=O)NC(Cc3ccccc3)C(=O)Nc3cc(C)cc(C)c3)ccc21 (centres undefined) | 0 | 0 | 0 | 0
CCOc1ccccc1NC(=O)c1cc2ccc3cccnc3c2[nH]1 | 0 | 0 | 0 | 0
CCc1ccc(NC(=O)CN2C(=O)CCSc3ccccc32)cc1 | 0 | 0 | 0 | 63
Cc1ccc(C(=O)Oc2ccc(C(O)CNC(C)(C)C)cc2OC(=O)c2ccc(C)cc2)cc1 (centres undefined) | 0 | - | - | ?
COc1ccc(NC(=O)CCCN2C(=O)C(c3ccccc3)Oc3cccnc32)cc1OC (centres undefined) | 0 | 0 | 0 | 76
CCNC(=O)N1CCN(CCCC(c2ccc(F)cc2)c2ccc(F)cc2)CC1 | 0 | - | - | 112.4!
COc1ccc(C2=CC(c3ccccc3F)n3ncc(C(=O)Nc4ccc(C)cc4)c3N2)cc1 (centres undefined) | 0 | 0 | 0 | 0
CCCCNC(=O)c1ccc(-c2nc(CN3CCc4ccccc43)c(C)o2)cc1 | 0 | 0 | 0 | 0
CCC(C(=O)OCCN1CCOC(c2ccccc2)C1C)c1ccccc1 (centres undefined) | 0 | - | - | 62
CSc1ccc(CCNC(=O)CCc2c(C)nc3cc(-c4ccccc4)nn3c2C)cc1 | 0 | 0 | 0 | 0
Cc1cc(C(F)(F)F)n2nc(-c3ccc(Br)cc3)cc2n1 | 0 | 0 | 0 | 0
Cc1ccc(CNCc2c(C(=O)O)c(C)n(Cc3ccc(C)cc3)c2C)cc1 | 0 | 0 | 0 | 0
COc1ccc(Nc2c(-c3ccc(Cl)cc3)nc3cnccn23)cc1OC | 0 | 0 | 0 | 97
Cc1cc2[nH]c(=O)c(=O)[nH]c2cc1S(=O)(=O)N1CCN(c2ccccc2F)CC1 | 0 | 0 | 0 | 70.1
CC1=C(C(=O)OCc2ccc(C)cc2)C(c2ccccc2F)CC(=O)N1 (centres undefined) | 0 | 0 | 0 | 67
Cc1ccc2ccc3cc(C(=O)Nc4ccc(C)c(F)c4)nc3c2[nH]1 | 0 | 0 | 0 | 60
Cc1ccc2[nH]c3c(=O)n(CC(=O)N(CCN(C)C)Cc4ccccc4)ncc3c2c1 | 0 | 0 | 0 | 0
Cc1ccc(C)c(S(=O)(=O)NCCc2csc(-c3ccc(Cl)cc3)n2)c1 | 0 | 0 | 0 | 74
COc1cc(OC)c(NC(=O)Nc2nnc(N(C)C3CCCCC3)s2)cc1Cl | 0 | 0 | 0 | 0
Cc1ccc(N2CC(c3nc(-c4ccc(Cl)cc4)no3)CC2=O)cc1F (centres undefined) | 0 | 0 | 0 | 0
COc1ccc(Cn2c(C(=O)O)c(CNCc3cccs3)c3ccc(C)cc32)cc1 | 0 | 0 | 0 | ?
O=C(CCCCn1c(=O)c2ccccc2n(Cc2ccccc2F)c1=O)NCc1ccc2c(c1)OCO2 | 0 | 0 | 0 | 0
CCOC(=O)c1cccc(NC(=O)c2cc3cc4cc(OC)ccc4nc3s2)c1 | 0 | 0 | 0 | 100.8
Cc1cccc(N2CCN(c3ncnc4c3nc3n4CCCCC3)CC2C)c1 (centres undefined) | 0 | 0 | 0 | 0
COc1ccc(N2Cc3cccc(C(=O)Nc4ccc(Cl)cc4)c3C2=O)cc1 | 0 | 0 | 0 | 0
O=C(NCCc1csc2nc(-c3ccccc3F)nn12)c1ccccc1C(F)(F)F | 0 | 0 | 0 | 0
Cc1ccc(Cl)c(OCC(O)CNC(C)(C)C)c1 (centres undefined) | 0 | - | - | 0
O=C(NCCc1csc(-c2cccc(F)c2)n1)c1ccc(Br)o1 | 0 | 0 | 0 | 93.8
O=C(Cn1cc(S(=O)(=O)Cc2cccc(Cl)c2)c2ccccc21)Nc1ccccc1C(F)(F)F | 0 | 0 | 0 | 0

Screening results (PubChem)
